Out of some 420,000 compounds screened, about 64,000 (15%) were called active. Another 27% or so got no clear call; they are omitted. These entries were drawn from the full list. Unmarked numbers belong to inactive results. The call rests on the fitted dose curve; in most records, active means well fitted inhibition curve with a large enough effect; inconclusive means small, poorly fitted or top-dose-only effect; inactive means flat fitted curve, though single readings scatter.
Assay: qHTS for Inhibitors of human tyrosyl-DNA phosphodiesterase 1 (TDP1): qHTS in cells in absence of CPT; further: nearly all actives have a fitted effect of over 55% in size
Settings: DT40 Tdp1-/- hTDP1 cells, no CPT, ATP luminescence, 48 h; activity change, negative = growth inhibition: at 46.2 µM (top of the series)
Method in brief: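 Luminescent ATP content (CellTiter-Glo) served as the growth readout. Knockout chicken DT40 cells expressing human TDP1 were exposed to compounds without camptothecin for a minimum 48 hr at 37 °C.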
On the % scale 0 is the no-effect control and ±100 the full control effect; potency means the concentration at half of the fitted maximal effect.

Row | Structure (SMILES) | activity change, negative = growth inhibition | Potency
1 | CCOc1ccccc1NC(=O)c1cccnc1 | 8.78% | 
2 | COc1ccc(OC)c(NC(=O)CCN2CCC(C)CC2)c1 | -7.7% | 
3 | CC(C)N(C(=O)[C@H]1C[C@H](CC(=O)NC(C)(C)C)C(=O)N2CCc3c([nH]c4ccc(Cl)cc34)[C@]12C)C(C)C |  | 6.51 µM (active)
4 | COc1ccc(C(=O)COC(=O)CNC(=O)c2cccs2)cc1Br | 2.17% | 
5 | CCC(=O)Nc1ccc(C(=O)Nc2cccc(OC)c2)cc1 | -22.8% | 
6 | O=[N+]([O-])c1ccccc1NCc1ccccc1Cl | -17% | 
7 | Cc1ccc(Cn2c(C)nc3c(c2=O)c2nc4ccccc4nc2n3Cc2ccco2)cc1 |  | 23.1 µM (active)
8 | COC(=O)c1onc(-c2c(OC)cc(OC)cc2OC)c1C(=O)OC | -7.15% | 
9 | Cc1ccc(-c2cc(C(=O)N3CCc4ccccc4C3)no2)cc1 | 21.4% | 
10 | CCCC(=O)Nc1ccc2oc(-c3ccc(O)c(Br)c3)nc2c1 | -12.9% | 
11 | CC(=O)OCc1cc2cc(C)ccc2[nH]c1=O | -12.6% | 
12 | Cc1ccc(Oc2nc(-c3ccccn3)nc3ccccc23)cc1 |  | 18.4 µM (active)
13 | CCOc1ccc(NC(=O)CC(Cc2ccc(Cl)cc2)C(=O)O)cc1 (configuration not stated) | -15.9% | 
14 | CCN1C[C@@H]2[C@@H]3C(=O)N(C)C(=O)[C@@H]3[C@](C)(C1=O)N2C(=O)c1ccccc1 | -1.14% | 
15 | O=C(CN1C(=O)CCS(=O)(=O)c2ccccc21)NCc1ccc(F)cc1 | -17.2% | 
16 | O=C(O)c1ccc([N+](=O)[O-])cc1Sc1ccsc1 | -9.07% | 
17 | C/C(=N\Nc1ccccc1)c1cccs1 | -19.2% | 
18 | CCCCn1c(N)c(N(CCOC)C(=O)c2cccc(S(=O)(=O)N3CCCCC3)c2)c(=O)[nH]c1=O | 4.74% | 
19 | COc1ccc(-c2cc(=O)oc3cc(OCC(=O)N[C@@H](Cc4c[nH]c5ccccc45)C(=O)O)ccc23)cc1 | 0.178% | 
20 | Cc1cc(C)c(-c2csc(NC(=O)CCCc3nc4ccccc4c(=O)[nH]3)n2)c(C)c1 |  | 8.2 µM (active)
21 | CC1CC(=NNC(=O)C2COc3ccccc3O2)CC(C)(C)C1 (configuration not stated) | -27.9% | 
22 | O=C(NCCOc1ccccc1)c1ccccc1F | 6.64% | 
23 | N#Cc1ccc(-c2ccc(F)cc2)nc1Sc1ccccc1 | -5.02% | 
24 | CC[C@@H](C)[C@H](NC(=O)CCc1c(C)c2cc3c4c(oc3c(C)c2oc1=O)CCCC4)C(=O)O | -7.86% | 
25 | Cc1[nH]c2ccccc2c1C(=O)CN1CC(C)CC(C)C1 (configuration not stated) |  | 8.2 µM (active)
26 | CCCCc1c(O)nc2n(c1=O)CCS2 | -13.1% | 

Row | Structure (SMILES) | activity change, negative = growth inhibition | Potency
27 | CCOc1cccc(/C=N/NC(=S)NCCN2CCOCC2)c1O |  | 2.91 µM (active)
28 | CCS(=O)(=O)N1Cc2ccccc2CC1C(=O)Nc1ccc(OC)cc1OC (configuration not stated) | -20.6% | 
29 | CC(NC(=O)C(=O)N/N=C/c1ccc(Cl)cc1)c1ccccc1 (configuration not stated) | -10.3% | 
30 | O=C(CCc1ccc(S(=O)(=O)N2CCOCC2)cc1)OCC(=O)c1ccc(Br)cc1 | 1.67% | 
31 | COc1ccccc1NC(=O)C(CC(=O)O)Cc1cc(C)cc(C)c1 (configuration not stated) | 3.58% | 
32 | CCC(=O)N1CCc2cc(S(=O)(=O)CCC(=O)N3CCN(c4ccccc4F)CC3)ccc21 | -0.867% | 
33 | Cc1cccc(N2CC(C)Cn3c2nc2c3c(=O)n(CC(=O)OCc3ccccc3)c(=O)n2C)c1 (configuration not stated) |  | 13 µM (active)
34 | O=C(NCCCNC(=O)c1ccccc1Cl)c1cnccn1 | -2.14% | 
35 | COC(=O)CNC(=O)c1ccccc1[N+](=O)[O-] | 1.91% | 
36 | COc1cc2c(cc1OC)CN(C(=O)c1ccc(S(=O)(=O)N3CCCCCC3)cc1)CC2 |  | 14.6 µM (active)
37 | OC(c1ccccc1)c1nccn1Cc1ccccc1 (configuration not stated) | 2.98% | 
38 | COc1cc(/C=N/NC(=O)Cc2ccccc2)cc(OC)c1OC | -8.58% | 
39 | COCCN1C2=C(COC(C)(C)C2)C(=S)NC1c1ccccc1 (configuration not stated) | 1.35% | 
40 | CC(C)c1nccn1S(=O)(=O)c1cc([N+](=O)[O-])ccc1Cl | -15% | 
41 | O=C(c1cc(C(=O)N2CCN(c3ccc(F)cc3)CC2)cc([N+](=O)[O-])c1)N1CCN(c2ccc(F)cc2)CC1 |  | 4.61 µM (active)
42 | COc1cc(C(C)=O)ccc1OC(=O)CN1C(=O)c2ccccc2C1=O | -26% | 
43 | CCCc1nnc(NC(=O)CCC(=O)N2CCN(S(=O)(=O)c3ccc(OC)cc3)CC2)s1 | -9.79% | 
44 | CCOC(=O)c1c(C)nc2c(c1C)c(=O)oc1ccccc12 | -2.71% | 
45 | COc1cc(C(CC(=O)NCCC(C)C)N2Cc3ccccc3C2=O)cc(OC)c1OC (configuration not stated) | -26.2% | 
46 | O=C(CO/N=C/c1ccccc1O)NNC(=O)c1ccccc1Cl |  | 0.184 µM (active)
47 | CCOc1ccc(S(=O)(=O)N2CCC(C(=O)NCC(=O)Nc3cccc(Cl)c3C)CC2)cc1 | -24.1% | 
48 | C=CCO/N=C/C1=C(O)C(C(=O)OC)C(C)(C)CC1=O (configuration not stated) | 10.2% | 
49 | Cc1ccc(O/C=C2\OC(=O)c3ccccc32)cc1 | 4.91% | 
50 | COC(=O)c1ccc2ccccc2c1OC1OC(CO)C(O)C(O)C1NC(C)=O (configuration not stated) | -14.3% | 
51 | Cc1c(S(=O)(=O)O)oc2c1C(=O)C(=O)c1c-2ccc2c1CCCC2(C)C | -8.76% | 
52 | O=C(c1cccnc1)N(Cc1ccccc1)C(=O)c1cccnc1 | -1.78% | 
